Laboratory results: PubChem BioAssay

System: Sonic hedgehog protein (Shh)
Test: Sonic hedgehog microarray binding compounds – biochemical, small-molecule microarray, 635/667 nm fluorescence, primary screen (AID 1151);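 also: Shh protein binding to compounds spotted on small-molecule microarray slides; score combines spot fluorescence intensity with signal-to-noise across triplicate slides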
Settings: 635 nm fluorescence, higher = more signal

Going from COCCOC(=O)N1C(=O)[C@@]2(c3cc(C#CCC(C(=O)OC)C(=O)OC)ccc31)[C@H](c1ccccc1OCCO)N1[C@H](c3ccccc3)[C@H](c3ccccc3)OC(=O)[C@H]1[C@@H]2C(=O)N1CCN(c2ncccn2)CC1 to NC(=O)NCC#Cc1ccc2c(c1)[C@]1(C(=O)N2)[C@H](c2ccccc2OCCO)N2[C@H](c3ccccc3)[C@H](c3ccccc3)OC(=O)[C@H]2[C@@H]1C(=O)Nc1nc2ccccc2s1, the composite z-score falls from 1.89 to 0.812.

Compared with C=CCC(OC(C)=O)[C@@H]1[C@@H](N(Cc2ccc(-c3ccccc3)cc2)C(=O)c2cccc3ccccc23)c2cc(OCCCO)ccc2N1C(=O)c1ccc(-c2ccccc2)cc1 (some centres not stated), C=CCC(OC(C)=O)[C@@H]1[C@@H](N(Cc2ccc(-c3ccccc3)cc2)C(=O)c2ccc(-c3ccccc3)cc2)c2cc(OCCCO)ccc2N1C(=O)Cc1ccc2ccccc2c1 (some centres not stated) is higher in composite z-score: 0.362 for the first, 0.523 for the second.

First: O=C(NCCO)C1=C[C@H](Oc2ccccc2I)[C@@H](O)[C@H](N(Cc2ccco2)C(=O)Cc2ccccc2)C1
Second: CC(C)CNC(=O)[C@@]1(Cc2ccccc2I)c2ccccc2C(=O)N(C2CCCCC2)[C@H]1c1ccc(CO)cc1
The composite z-score of the first is higher: 0.412 for the first, 0.187 for the second.

Going from C#C[C@H](O[Si](C#Cc1ccc(Oc2ccccc2)cc1)(C(C)C)C(C)C)c1ccccc1 to [N-]=[N+]=Nc1ccccc1[C@@H]1OC(c2ccc(OCCCO)cc2)=N[C@]1(CCS(=O)(=O)c1ccccc1)C(N)=O, the composite z-score falls from 0.21 to -0.398.

First: CC1CC/C=C\[C@H]2OC34C=CCN(Cc5ccccc5)C(=O)[C@H]3N(CCCO)C(=O)[C@@H]4C2C(=O)O1 (some centres not stated)
Second: CCCC[C@H]1OB(O)C[C@H]2C1=C(COC)Cn1c(=O)n(-c3ccccc3)c(=O)n12
The composite z-score of the first is lower: -0.233 for the first, 0.948 for the second.

First: CCOC(=O)C[C@H]1[C@H](OC(=O)c2ccc(C(=O)c3ccccc3)cc2)[C@@H](NC(=O)c2ccccc2)c2cc(OCCCO)ccc2N1C(=O)Cc1ccc(OC)cc1
Second: C=CCC(OC(C)=O)[C@@H]1[C@@H](N(Cc2ccc(-c3ccccc3)cc2)C(=O)Cc2ccc(OC)cc2)c2cc(OCCCO)ccc2N1C(=O)Cc1ccc2ccccc2c1 (some centres not stated)
The composite z-score of the first is lower: -0.0887 for the first, 0.412 for the second.

Compared with Cc1ccc(S[C@]2(C(=O)NCCCN(C)C)CC(=O)N(Cc3ccccc3C(F)(F)F)[C@@H]2c2ccc(CO)cc2)cc1, Cc1ccc(S[C@]2(C(=O)NCCCN(C)C)CC(=O)N(Cc3cc(C(F)(F)F)cc(C(F)(F)F)c3)[C@@H]2c2ccc(CO)cc2)cc1 is lower in composite z-score: -0.548 for the first, -0.664 for the second.

First: C=CC[C@]1(C(=O)NCCCOC)N=C(c2ccc(OCCCO)cc2)O[C@H]1c1ccccc1CN=[N+]=[N-]
Second: [N-]=[N+]=Nc1ccccc1[C@@H]1OC(c2ccc(OCCCO)cc2)=N[C@]1(Cc1ccccc1)C(=O)N1CCOCC1
The composite z-score of the first is higher: -0.0138 for the first, -0.3 for the second.

First: COc1ccc(/C=C/C=O)cc1
Second: COC(=O)[C@@]1(Cc2ccc(OC)cc2)[C@@H]2C(=CC(=O)[C@H]2CC(=O)C(=O)N2CCCC2)CN1C(=O)c1ccccc1
The composite z-score of the first is higher: 1.6 for the first, -1.35 for the second.

Going from Cc1ccc(N2C(=O)c3ccccc3[C@@H](C(=O)NC3CC3)[C@@H]2c2ccc(CO)cc2)nc1 to COCCCNC(=O)[C@@]1(C)c2ccccc2C(=O)N(C(C)C)[C@H]1c1ccc(CO)cc1, the composite z-score rises from -0.958 to 1.38.

Compared with C=C(COC)/C(=C/C[C@@H](OC(=O)c1ccncc1)c1ccc(CO)o1)c1cc(C(=O)OC)ccc1OC, COc1ccc(C(=O)Nc2ccc(CN3C(=O)[C@]4(O[C@H](CCO)[C@@H]([Si](C)(C)c5ccc(OC)cc5)[C@@H]4C)c4ccccc43)cc2)cc1 is lower in composite z-score: 2.17 for the first, 1.48 for the second.

First: NC(=O)NCC#Cc1ccc2c(c1)[C@]1(C(=O)N2)[C@H](C(=O)Nc2nc3ccccc3s2)[C@H]2C(=O)O[C@H](c3ccccc3)[C@H](c3ccccc3)N2[C@@H]1c1ccccc1OCCO
Second: COc1cc2c(cc1OC)CN(C(=O)[C@@H]1[C@H]3C(=O)O[C@H](c4ccccc4)[C@H](c4ccccc4)N3[C@H](c3ccc(O)cc3)[C@@]13C(=O)Nc1ccccc13)CC2
The composite z-score of the first is higher: 2.04 for the first, 1.33 for the second.

Going from COC(=O)[C@@]1(Cc2ccc(F)cc2)[C@H]2c3cc(C(=O)N4CCCC4)n(CCCNc4ncc(C(F)(F)F)cc4Cl)c3C[C@H]2CN1C(=O)c1ccccc1 to CO[C@H]1O[C@H](CO)[C@@H](OC(=O)Nc2cccc(F)c2)[C@H](OC(=O)Nc2ccccc2)[C@@H]1OC(=O)Nc1ccccc1, the composite z-score rises from -0.516 to 1.17.

In the case of CC1(C)C2C=C(C(O)C3C=CC4C(=O)NC(=O)C4N3Nc3ccc(Cl)cc3Cl)C[C@@H]1C2 (some centres not stated), the composite z-score is reported as -0.193.
